Data reported in ChEMBL document CHEMBL3988442, “University of Dundee, Small-Polar-MMV Screening Library” (2021).
In all, about 48,000 compounds went through this assay and about 13,000 (27%) showed an effect of 50% or more. The list shows a part of the results.

These molecules were tested on Wolbachia pipientis (assay: Anti-Wolbachia Cell-Based Screen). Details: 5 µM.
Format: functional
Design: scale not given: in the data most compounds retested in dose-response had high values
`CN(C)Cc1ccc(C(=O)N2CCCC(n3cccn3)C2)cc1` (stereo not given) was tested, and the “Percent Effect” value was 13.31%.
`CC(O)CN(C)C(=O)CCNC(=O)OC(C)(C)C` (stereo not given) was tested, and the “Percent Effect” value was 96.59%.
With `O=C(N1CCOCC1)N1CCN(c2ccncc2Cl)CC1` the “Percent Effect” value was -18.06%.
In the case of `Cc1noc(COCC(=O)Nc2ncccc2Br)n1`, the “Percent Effect” value is reported as -14.88%.
With `CN1CCC(N(C)CCC(=O)N2CCN(Cc3cccc(F)c3)CC2)C1` (stereo not given) the “Percent Effect” value was -12.08%.
With `COCC(=O)N1CC[C@H]2C[C@@H](c3nnc(C4CC4)o3)O[C@@H]2C1` the “Percent Effect” value was -4.608%.
With `CC[C@H](C)Nc1ncc(-c2cccc(NC(=O)CNC)c2)cn1` the “Percent Effect” value was 114.1%.
`Cc1ncc2c(n1)CN(CC(=O)Nc1cccnc1)CC2` was tested, and the “Percent Effect” value was 115.5%.
With `Cn1ncc2c(N3CCCC(C)(O)C3)nc(C(C)(C)C)nc21` (stereo not given) the “Percent Effect” value was -0.5703%.
With `Cc1cc(C)n(CC2CCCCN2CC(=O)N(C)Cc2ccco2)n1` (stereo not given) the “Percent Effect” value was -0.03535%.
In the case of `CCC(Nc1cccc(OC)c1)C(=O)N(CCO)Cc1nccs1` (stereo not given), the “Percent Effect” value is reported as -9.396%.
In the case of `COc1cc(N2CC3(CCN(c4ncccn4)C3)C2)ncn1`, the “Percent Effect” value is reported as -18.99%.
For `COCc1nc(C(=O)N2CCCC(n3ccnc3C(C)C)C2)cs1` (stereo not given), the “Percent Effect” value was 114%.
With `CC(=O)N1CCC(N2CCOC[C@H]2c2nc(-c3cccnc3)c[nH]2)CC1` the “Percent Effect” value was 31.59%.
For `Cc1ccc(CN2CC[C@H]3[C@H]2CCN3S(C)(=O)=O)s1.O=C(O)C(F)(F)F`, the “Percent Effect” value was -3.604%.
With `Cc1nn(C)c(N(C)C)c1CNCCCN(C)S(C)(=O)=O` the “Percent Effect” value was -15.04%.
For `CCn1c(C2CCN(C(=O)c3cc(C4CC4)on3)CC2)nn(C)c1=O`, the “Percent Effect” value was 94.75%.
With `CCC1CN(C(=O)c2cnc(-c3ccccc3)s2)CCO1` (stereo not given) the “Percent Effect” value was -14.04%.
In the case of `O=C(c1csc(Br)c1)N1CCCC(n2ccnc2)C1` (stereo not given), the “Percent Effect” value is reported as -1.444%.
For `COCC(C)NC(=O)c1cc(Br)c2c(c1)OCCO2` (stereo not given), the “Percent Effect” value was -1.818%.
For `COc1cccc(CCC2CCCCN2)c1` (stereo not given), the “Percent Effect” value was 69.8%.
In the case of `Cc1cccc(CN(Cc2ccccc2)Cc2nccs2)n1`, the “Percent Effect” value is reported as -3.089%.
For `CC(C)(C)NC(=O)CNC(=O)c1cccnc1Oc1cccnc1`, the “Percent Effect” value was -29.24%.
In the case of `CN(Cc1ccoc1)C(=O)CN1C(=O)OC(C)(C)C1=O`, the “Percent Effect” value is reported as -7.956%.
With `COC(=O)C(c1cc(F)ccc1F)N(C)C(=O)c1cnccn1` (stereo not given) the “Percent Effect” value was 118.4%.
In the case of `CC(c1ccccc1)N(C)C(=O)CN1CCCc2cccc(F)c21` (stereo not given), the “Percent Effect” value is reported as 5.525%.
`CN(c1nc(Cn2cnccc2=O)cs1)C1CC1` was tested, and the “Percent Effect” value was 6.38%.
For `CC(C)NC(=O)CCNC(=O)c1cc(F)ccc1NS(C)(=O)=O`, the “Percent Effect” value was -9.152%.
`O=C(NCC1CCS(=O)(=O)C1)c1sccc1-c1ccc(F)cc1` (stereo not given) was tested, and the “Percent Effect” value was -6.4%.
In the case of `COCCN(Cc1cccs1)C(=O)C1CCCN(C(N)=O)C1` (stereo not given), the “Percent Effect” value is reported as 11.05%.
